PubChem BioAssay (NCI)
The panel holds about 83,000 compounds, 20% with a hit somewhere; the sample as a whole holds those more often.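 The endpoint reported here, percent growth, reads 100 for growth as untreated, 0 for no net growth and -100 for all cells dead.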 A number with no mark means an inactive call. Active and inactive are the calls of the source. Rule for the calls: active = growth percent below 10; inactive = the rest.

Tests used:
Assay in all cases: NCI-60 one-dose screen, 48 h (100 = growth as untreated, 0 = no growth, -100 = all killed)
Settings in all cases: 10 µM
[1] = test system: NCI-H23 lung
[2] = test system: NCI-H226 lung
[3] = test system: NCI-H322M lung
[4] = test system: HOP-62 NSCLC
[5] = test system: NCI-H460 lung
[6] = test system: HOP-92 NSCLC
[7] = test system: NCI-H522 lung
[8] = test system: A549/ATCC NSCLC
[9] = test system: 786-0 renal
[10] = test system: COLO 205 colon

For `Nc1nc(-c2ccccc2)cc(-c2cc3ccccc3nc2Cl)n1`, the growth [1] was 89.3%, the growth [2] was 78.1% and the growth [3] was 96.7%. It also gave a growth [4] of 89.4%, a growth [5] of 81.5% and a growth [6] of 73.1%. The growth [7] was 89.4%, the growth [8] was 91% and the growth [9] was 89.7%. The growth [10] was 110%.
In the case of `O=c1cc(-c2ccccc2)oc2cc(OCCCNCc3ccccc3)cc(O)c12`, the growth [1] is reported as -91% (active), the growth [2] is reported as 46.4% and the growth [3] is reported as 31%. For the same molecule, the growth [4] was 21.3%, the growth [5] was -53.4% (active) and the growth [6] was -9.75% (active). For the same molecule, the growth [7] was -62.6% (active), the growth [8] was 26.2% and the growth [9] was -48% (active). The growth [10] was -88% (active).
In the case of `COc1cc2c(cc1OC)/C(=C\c1sc(Nc3ccc(O)cc3)nc1O)C(C(=O)O)=N2`, the growth [1] is reported as 47%, the growth [2] is reported as 63.7% and the growth [3] is reported as 53.8%. It also gave a growth [4] of 39.2%, a growth [5] of 18.2% and a growth [6] of 36.4%. The growth [7] was -18.3% (active), the growth [8] was 56.4% and the growth [9] was 29.1%. For the same molecule, the growth [10] was -30.7% (active).
With `COC[C@@H](CC(C)C)N=C1N/C(=C\c2ccc3ncsc3c2)C(=O)N1C` the growth [1] was -17.7% (active), the growth [2] was 11.4% and the growth [3] was 9.12% (active). For the same molecule, the growth [4] was -9.28% (active), the growth [5] was 21.2% and the growth [6] was 19.1%. The growth [7] was -29.6% (active), the growth [8] was 15.9% and the growth [9] was 14.9%. The growth [10] was -28.4% (active).
`Cc1ccc(/C(CSc2nnc(-c3c[nH]c4ccccc34)n2-c2ccccc2)=N/O)cc1` was tested, and the growth [1] was 53.3%, the growth [2] was -41.1% (active) and the growth [3] was -42.4% (active). For the same molecule, the growth [4] was -56.6% (active), the growth [5] was 1.99% (active) and the growth [6] was -5.5% (active). For the same molecule, the growth [7] was 23.8%, the growth [8] was 18.4% and the growth [9] was 2.17% (active). For the same molecule, the growth [10] was 12.4%.
`Cc1ccc(C(=O)NCCCNc2nc(Nc3ccc(N4CCN(C)CC4)cc3)nc3ccsc23)cc1` showed a growth [1] of 53.4%, a growth [2] of 68.7% and a growth [3] of 64.3%. For the same molecule, the growth [4] was 73.7%, the growth [5] was 49.2% and the growth [6] was 27.1%. For the same molecule, the growth [7] was 73.2%, the growth [8] was 54.5% and the growth [9] was -11.6% (active). The growth [10] was 32.7%.
With `COc1ccc(C(=O)/C=C/c2cc(C(F)(F)F)cc(C(F)(F)F)c2)cc1S(N)(=O)=O` the growth [1] was -86.1% (active), the growth [2] was -69.7% (active) and the growth [3] was -73.8% (active). For the same molecule, the growth [4] was -44.7% (active), the growth [5] was -24% (active) and the growth [6] was -37.9% (active). The growth [7] was -67.7% (active), the growth [8] was -11.7% (active) and the growth [9] was -69.2% (active). For the same molecule, the growth [10] was -66.1% (active).
